Laboratory results: PubChem BioAssay (Tox21)
Results filed as inconclusive are left out. The source made the active and inactive calls. Unless noted, calls come from the whole dose curve; as a rule, active = well fitted curve in the direction sought with a large enough effect in the repeat runs; inconclusive = weak or mixed curves; inactive = no such curve, though single readings can be large; an effect the other way counts as inactive or inconclusive.

Legend:
[1] = qHTS assay to identify small molecule antagonists of the thyroid receptor (TR) signaling pathway (AID 743065); note: series mostly up to about 70 µM; nearly all actives have a fitted effect of over 55% in size
Summary of the method: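 GH3.TRE-Luc rat pituitary cells carrying two TR response elements driving luciferase were plated for 4 h, given compound plus 1 nM T3 (final), and incubated 23.5 h at 37 C. ONE-Glo luminescence measured reporter inhibition; CellTiter-Fluor fluorescence tracked cytotoxicity.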

[2] = test system: thyroid hormone receptor (rat, GH3 cells); experiment: qHTS assay to identify small molecule agonists of the thyroid receptor (TR) signaling pathway (AID 743066; calls by dose curve)
[3] = molecular target: Estrogen receptor (Homo sapiens) (UniProt P03372); experiment: qHTS assay to identify small molecule antagonists of the estrogen receptor alpha (ER-alpha) signaling pathway (AID 743069; active = well fitted curve in the direction sought with a large enough effect in the signal ratio in the repeat runs, not every such curve was filed as active; the % refers to the signal ratio)
Summary of the method: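 Estradiol-stimulated ER-alpha-UAS-bla HEK293 cells, 18 hr compound exposure at 37C. LiveBLAzer B/G substrate, 2 hr RT, fluorescence read.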

[4] = qHTS assay to identify small molecule antagonists of the estrogen receptor alpha (ER-alpha) signaling pathway - cell viability counter screen (AID 743074; calls by dose curve;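 note: HEK293 cells carrying ER-alpha-UAS-bla reporter stimulated with 17beta-estradiol; nearly all actives have a fitted effect of over 45% in size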)
[5] = molecular target: Estrogen receptor (Homo sapiens) (UniProt P03372); experiment: qHTS assay to identify small molecule agonists of the estrogen receptor alpha (ER-alpha) signaling pathway (AID 743075; calls by dose curve;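 note: HEK293 GripTite cells with ER-alpha and UAS-driven beta-lactamase reporter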)
[6] = molecular target: Estrogen receptor (Homo sapiens) (UniProt P03372); experiment: qHTS assay to identify small molecule agonists of the estrogen receptor alpha (ER-alpha) signaling pathway using the BG1 cell line (AID 743079); note: nearly all actives have a fitted effect of over 20% in size
[7] = qHTS assay to identify small molecule antagonists of the estrogen receptor alpha (ER-alpha) signaling pathway using the BG1 cell line (AID 743080; calls by dose curve;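 note: BG1 cells stimulated with 17beta-estradiol alongside compound; series mostly up to about 70 µM; nearly all actives have a fitted effect of over 25% in size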)
Summary of the method: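 After 5 days in phenol-red-free 10% charcoal-stripped FBS medium, BG1-Luc-4E2 cells were seeded, left 24 h at 37 C, co-treated with compounds and 17beta-estradiol for 21.5 h, then assayed for viability and luciferase.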

[8] = qHTS assay to identify small molecule antagonists of the estrogen receptor alpha (ER-alpha) signaling pathway using the BG1 cell line - cell viability counter screen (AID 743081);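 note: compound given together with 17beta-estradiol as the ER stimulus; series mostly up to about 70 µM; nearly all actives have a fitted effect of over 45% in size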
[9] = qHTS assay to identify aromatase inhibitors - cell viability counter screen (AID 743084);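 note: cells stimulated with testosterone during compound exposure; nearly all actives have a fitted effect of over 55% in size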
[10] = molecular target: Aryl hydrocarbon receptor (Homo sapiens) (UniProt P35869); experiment: qHTS assay to identify small molecule that activate the aryl hydrocarbon receptor (AhR) signaling pathway (AID 743085);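 note: HG2L7.5c1 human HepG2 liver cells with stably integrated DRE-driven firefly reporter; series mostly up to about 70 µM; nearly all actives have a fitted effect of over 15% in size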
Summary of the method: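 24 h compound exposure, 37C, HepG2-derived HG2L7.5c1 cells with DRE-responsive luciferase. Readouts: fluorescence viability, then luminescence at room temperature after 30 min.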

[11] = qHTS assay to identify small molecule that activate the aryl hydrocarbon receptor (AhR) signaling pathway - cell viability counter screen (AID 743086);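 note: HepG2 liver cells carrying the AhR DRE luciferase reporter; series mostly up to about 70 µM; nearly all actives have a fitted effect of over 45% in size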
Summary of the method: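 HepG2-AhR-luc (HG2L7.5c1) cells, 4000/well, were preincubated 5 h at 37C, exposed to compound in qHTS format for 24 hr at 37C, then given CellTiter-Fluor for 30 min; viability was read as fluorescence in the reporter wells.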

[12] = molecular target: Peroxisome proliferator-activated receptor gamma (Homo sapiens) (UniProt P37231); experiment: qHTS assay to identify small molecule agonists of the peroxisome proliferator-activated receptor gamma (PPARg) signaling pathway (AID 743094; active = well fitted activation curve with a large enough effect in the signal ratio in the repeat runs, not every such curve was filed as active; the % refers to the signal ratio)
Summary of the method: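 Quantitative HTS agonist mode: stable HEK293H line with UAS-beta-lactamase reporter under PPARg control, 17 h compound exposure at 37C, fluorescence after 1 h FRET substrate loading at room temperature.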

[13] = qHTS assay to identify small molecule antagonists of the peroxisome proliferator-activated receptor gamma (PPARg) signaling pathway - cell viability counter screen (AID 743194); note: nearly all actives have a fitted effect of over 55% in size
Summary of the method: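 PPARg-UAS-bla HEK293H cells were plated, rested 5 h at 37 C, then treated with compounds plus rosiglitazone (50 nM final) for 17 h at 37 C; viability was then read by CellTiter-Glo luminescence after 30 min at room temperature.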

[14] = qHTS assay for small molecule agonists of the antioxidant response element (ARE) signaling pathway (AID 743202; active = well fitted activation curve with a large enough effect in the signal ratio in the repeat runs, not every such curve was filed as active; the % refers to the signal ratio)
Summary of the method: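 Compounds delivered in DMSO to ARE-bla HepG2 cells (2,000 cells/well, pre-incubated 5 h) and left 16 h at 37 C. LiveBLAzer B/G FRET substrate then added for 2 h at RT before fluorescence reading.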

[15] = qHTS assay for small molecule agonists of the antioxidant response element (ARE) signaling pathway - cell viability counter screen (AID 743203; calls by dose curve; note: nearly all actives have a fitted effect of over 55% in size)
Summary of the method: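 Seeded at 2,000 cells/well, ARE-bla HepG2 cells were incubated 5 hrs before compound addition. After 16 hrs of treatment at 37C with 5% CO2, CellTiter-Glo reagent was added and luminescence read 30 min later.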

[16] = qHTS assay for small molecule activators of the heat shock response signaling pathway - cell viability counter screen (AID 743209); note: nearly all actives have a fitted effect of over 50% in size
Summary of the method: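 First, HSE-bla HeLa cells were seeded at 1500 cells/well and kept overnight at 37 C. Next, compounds were pinned in and incubated 5 h. After the FRET substrate step, CellTiter-Glo was added and luminescence read 30 min later.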

[17] = qHTS assay for small molecule activators of the heat shock response signaling pathway (AID 743210; active = well fitted activation curve with a large enough effect in the signal ratio in the repeat runs, with a control signal flat, not every such curve was filed as active; the % refers to the signal ratio;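 note: HeLa cells with beta-lactamase reporter driven by heat shock elements; series mostly up to about 63 µM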)
Summary of the method: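 Reporter gene assay: HeLa cells stably bearing an HSE-bla construct, compound treatment 5 h at 37 C, LiveBLAzer substrate 2.5 h at RT, fluorescence intensity.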

[18] = qHTS assay to identify small molecule agonists of the peroxisome proliferator-activated receptor delta (PPARd) signaling pathway - cell viability counter screen (AID 743211); note: nearly all actives have a fitted effect of over 55% in size
Summary of the method: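 Luminescent ATP viability assay (CellTiter-Glo, 30 min RT) in UAS-bla HEK293H cells carrying the PPAR delta reporter construct, 3000 cells/well, after a 17 h compound treatment at 37 C.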

Aromatase (Homo sapiens) = Aromatase (Homo sapiens) (UniProt P11511); experiment: qHTS assay to identify aromatase inhibitors (AID 743083)
[19] = molecular target: Peroxisome proliferator-activated receptor gamma (Homo sapiens) (UniProt P37231); experiment: qHTS assay to identify small molecule antagonists of the peroxisome proliferator-activated receptor gamma (PPARg) signaling pathway (AID 743191; calls by dose curve; note: series mostly up to about 63 µM; nearly all actives have a fitted effect of over 30% in size)
Summary of the method: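 GeneBLAzer PPARg UAS-bla HEK293H cells carrying a UAS-driven beta-lactamase reporter were plated at 3000 cells/well, preincubated 5 h at 37C, then given compound for 17 h at 37C; LiveBLAzer B/G FRET substrate was read after 1 h at room temperature.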

Measured: Potency

Sequence of Estrogen receptor (Homo sapiens) (P03372 whole entry, looked up): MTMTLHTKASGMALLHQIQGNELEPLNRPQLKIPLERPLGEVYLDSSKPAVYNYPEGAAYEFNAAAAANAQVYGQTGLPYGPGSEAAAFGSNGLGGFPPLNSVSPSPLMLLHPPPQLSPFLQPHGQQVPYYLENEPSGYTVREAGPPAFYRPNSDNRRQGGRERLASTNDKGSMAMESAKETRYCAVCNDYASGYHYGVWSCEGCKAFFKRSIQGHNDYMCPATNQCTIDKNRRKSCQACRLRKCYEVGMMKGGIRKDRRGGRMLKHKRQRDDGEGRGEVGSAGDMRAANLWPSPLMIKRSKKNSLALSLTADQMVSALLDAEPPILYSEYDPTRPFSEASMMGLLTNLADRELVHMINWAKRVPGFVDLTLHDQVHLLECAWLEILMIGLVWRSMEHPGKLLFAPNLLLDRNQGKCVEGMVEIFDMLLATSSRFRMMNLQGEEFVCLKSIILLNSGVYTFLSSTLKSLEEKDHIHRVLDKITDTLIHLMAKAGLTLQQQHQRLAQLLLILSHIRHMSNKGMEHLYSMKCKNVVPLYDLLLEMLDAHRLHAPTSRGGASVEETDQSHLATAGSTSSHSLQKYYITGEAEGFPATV
Sequence of Aryl hydrocarbon receptor (Homo sapiens) (P35869 whole entry, looked up): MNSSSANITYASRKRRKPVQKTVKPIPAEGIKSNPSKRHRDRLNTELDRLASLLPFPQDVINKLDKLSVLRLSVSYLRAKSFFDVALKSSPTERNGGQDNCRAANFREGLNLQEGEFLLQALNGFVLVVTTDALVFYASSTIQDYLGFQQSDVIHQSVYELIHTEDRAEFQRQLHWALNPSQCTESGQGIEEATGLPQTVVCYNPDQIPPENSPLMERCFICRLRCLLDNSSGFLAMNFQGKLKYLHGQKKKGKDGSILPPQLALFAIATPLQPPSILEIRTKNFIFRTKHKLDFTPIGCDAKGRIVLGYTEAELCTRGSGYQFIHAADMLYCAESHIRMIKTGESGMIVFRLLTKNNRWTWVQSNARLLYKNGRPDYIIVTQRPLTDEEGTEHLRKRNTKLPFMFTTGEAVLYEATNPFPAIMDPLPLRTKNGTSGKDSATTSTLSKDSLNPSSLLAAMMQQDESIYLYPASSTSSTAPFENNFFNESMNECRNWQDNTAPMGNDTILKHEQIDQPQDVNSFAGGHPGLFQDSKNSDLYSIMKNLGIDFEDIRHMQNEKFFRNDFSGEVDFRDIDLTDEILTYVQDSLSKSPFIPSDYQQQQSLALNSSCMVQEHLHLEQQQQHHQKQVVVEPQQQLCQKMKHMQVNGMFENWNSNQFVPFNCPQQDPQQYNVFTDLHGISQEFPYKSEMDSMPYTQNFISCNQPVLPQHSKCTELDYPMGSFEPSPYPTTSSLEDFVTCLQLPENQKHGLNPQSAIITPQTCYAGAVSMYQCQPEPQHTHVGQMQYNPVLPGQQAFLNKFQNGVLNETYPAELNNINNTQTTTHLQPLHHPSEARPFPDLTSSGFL
Sequence of Aromatase (Homo sapiens) (P11511 whole entry, looked up): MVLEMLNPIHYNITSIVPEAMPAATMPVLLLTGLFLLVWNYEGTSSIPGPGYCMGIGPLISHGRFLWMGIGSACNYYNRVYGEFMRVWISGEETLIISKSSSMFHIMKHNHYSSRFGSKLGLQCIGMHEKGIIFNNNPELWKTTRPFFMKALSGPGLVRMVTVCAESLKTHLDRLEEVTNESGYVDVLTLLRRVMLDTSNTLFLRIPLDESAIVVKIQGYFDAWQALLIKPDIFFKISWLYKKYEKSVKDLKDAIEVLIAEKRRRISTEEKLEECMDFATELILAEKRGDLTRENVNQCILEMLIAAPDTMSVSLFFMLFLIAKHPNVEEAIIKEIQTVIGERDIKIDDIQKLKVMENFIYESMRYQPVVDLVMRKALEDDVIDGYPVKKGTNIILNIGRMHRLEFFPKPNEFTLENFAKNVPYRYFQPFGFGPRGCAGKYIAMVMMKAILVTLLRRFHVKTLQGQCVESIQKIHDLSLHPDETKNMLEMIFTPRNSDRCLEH
Sequence of Peroxisome proliferator-activated receptor gamma (Homo sapiens) (P37231 whole entry, looked up): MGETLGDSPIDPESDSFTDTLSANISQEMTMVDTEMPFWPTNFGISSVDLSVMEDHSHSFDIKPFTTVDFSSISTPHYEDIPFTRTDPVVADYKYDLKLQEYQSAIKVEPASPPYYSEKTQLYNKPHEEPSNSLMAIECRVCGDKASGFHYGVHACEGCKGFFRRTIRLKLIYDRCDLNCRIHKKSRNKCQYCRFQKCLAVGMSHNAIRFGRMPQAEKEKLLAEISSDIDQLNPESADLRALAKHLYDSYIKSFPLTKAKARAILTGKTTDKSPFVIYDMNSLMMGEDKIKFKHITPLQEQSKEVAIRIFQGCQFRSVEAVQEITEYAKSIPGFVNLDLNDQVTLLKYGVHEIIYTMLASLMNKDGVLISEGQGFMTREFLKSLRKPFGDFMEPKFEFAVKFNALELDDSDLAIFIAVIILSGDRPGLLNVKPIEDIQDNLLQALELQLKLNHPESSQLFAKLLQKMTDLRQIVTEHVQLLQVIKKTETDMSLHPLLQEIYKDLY

CC(C)CCCCCCc1ccc(OCCOCCO)cc1
not listed: Aromatase (Homo sapiens) | [19]
inactive: all other assays above

O=C(Cl)c1cccc([N+](=O)[O-])c1
not listed: [10]
inactive: all other assays above

N#Cc1ccc(C(c2ccc(C#N)cc2)n2cncn2)cc1
not listed: [13] | Aromatase (Homo sapiens)
inactive: all other assays above

CC/C=C\CCOC(=O)C(C)C
not listed: [10] | [13] | [14] | [19]
inactive: all other assays above

OC[C@H]1O[C@@H](O[C@H]2[C@H](O)[C@@H](O)[C@H](O)O[C@@H]2CO)[C@H](O)[C@@H](O)[C@H]1O
not listed: [10] | [19]
inactive: all other assays above

O=Cc1ccc(F)c(Br)c1
not listed: [10]
inactive: all other assays above

CN1CCN(c2c(F)cc3c(=O)c(C(=O)O)cn4c3c2SCC4)CC1
not listed: [10] | [19]
inactive: all other assays above

CC(C)c1ccccc1
not listed: [16] | [17] | [18] | Aromatase (Homo sapiens)
inactive: all other assays above
